# Results reported in ChEMBL document CHEMBL3988442, “University of Dundee, Small-Polar-MMV Screening Library” (2021).
# The whole screen tested about 48,000 compounds, of which about 13,000 (27%) showed an effect of 50% or more. This is one part of the list.
# Test system: Wolbachia pipientis
# Assay: Anti-Wolbachia Cell-Based Screen
# Assay type: functional
# Design: scale not given: in the data most compounds retested in dose-response had high values
# Details: 5 µM
row,SMILES,Percent Effect
1,O=C(C1CCOCC1)N1CCOC(CC2CCCCC2)C1 (stereo unspecified),10.22%
2,CC(C)(C)C(=O)N[C@H]1C[C@@H](Cc2cc(CN3CCOCC3)on2)C1(C)C,-2.41%
3,Cc1nc(CN2CCCC2Cn2ccnc2C(C)C)nc2ccccc12 (stereo unspecified),0.1374%
4,Cc1cc(C(=O)NCCN2CCCc3ccccc32)[nH]n1,-6.772%
5,O=C(NCCNc1ccccn1)NCC1CCS(=O)(=O)C1 (stereo unspecified),7.118%
6,Cn1c(SCC(O)COCc2ccc(Cl)cc2)nnc1C1CC1 (stereo unspecified),-3.183%
7,Cn1cc(C2CCCN2CC(=O)N(CCC#N)Cc2ccco2)cn1 (stereo unspecified),0.296%
8,C[C@H]1CN(C)C[C@@]12COCCN(C(=O)Cc1ccccc1)C2.O=C(O)C(F)(F)F,7.732%
9,COc1cccc(CCCN2CCC(N(C)S(C)(=O)=O)CC2)c1,-2.016%
10,O=c1cccnn1CC1CN(c2ncc(F)cn2)Cc2nccn2C1 (stereo unspecified),114.7%
11,CN(CCC#N)C(=O)CN1CCCC1c1ccsc1 (stereo unspecified),1.248%
12,CC(C)c1nnc2ccc(N3CCC(C(N)=O)CC3)nn12,13.6%
13,CCOCC1CN(S(=O)(=O)N(C)C)Cc2cnn(CC3CC3)c21.O=C(O)C(F)(F)F (stereo unspecified),-12.89%
14,Cc1nc(C)c(C)c(N2CCC(NCCOc3ccccc3)CC2)n1,8.772%
15,Cc1nn(C)c(C)c1CN(CCO)C(=O)C1COc2ccccc2C1 (stereo unspecified),-4.476%
16,COc1cccc2c1OCC(Cc1cc(C(=O)N3CCCC3)ccn1)C2 (stereo unspecified),103.2%
17,COc1ccc(-c2nccnc2C2CCN(C(C)=O)CC2)cc1,-14.84%
18,Cn1cc(N2CC3(CCN(CC4CCOCC4)CC3)OCC2=O)cn1.O=C(O)C(F)(F)F,-12.75%
19,CCc1ccc(C(=O)N2CCN(CC(C)O)CC2)o1 (stereo unspecified),-6.937%

row,SMILES,Percent Effect
1,CC(CNC(=O)N1CCN(c2cnccn2)CC1)Cc1cccs1 (stereo unspecified),-7.53%
2,O=c1c2cccc(C(F)(F)F)c2ncn1C1CCNC1 (stereo unspecified),-5.057%
3,CCC(C)(CC(=O)O)NC(=O)Cc1ccccc1F (stereo unspecified),-2.363%
4,Cc1ccc(-c2csc(-c3cccc(C(=O)O)c3)n2)cc1,-9.33%
5,Cc1cnc(N)nc1N1CCN(CCCO)CC1,-5.518%
6,CC(NC(=O)NCc1cccnc1N(C)C)c1ccc(F)cc1 (stereo unspecified),97.94%
7,c1cncc(N2CCOC3(CCCN(c4nncs4)C3)C2)c1 (stereo unspecified),-20.57%
8,CCc1nc(NCCCn2cccn2)c2c(n1)c(C)nn2C,10.76%
9,Cc1ccc(-c2n[nH]cc2CNCC2CCc3nnc(C)n3C2)cc1 (stereo unspecified),-17.97%
10,CCCS(=O)(=O)NCC1CCOc2ccccc2C1 (stereo unspecified),-3.198%
11,O=C(NC[C@H]1OC[C@@H]2CCN(Cc3ccco3)C[C@@H]21)c1ccnnc1.O=C(O)C(F)(F)F,121%
12,Cc1ccc(C(=O)N2CCC3(CCN(c4ccsc4)C3=O)C2)cn1.O=C(O)C(F)(F)F (stereo unspecified),44.84%
13,CS(=O)(=O)N1CCc2sc(C(=O)NCc3ccncc3)cc21,102.3%
14,Cc1nn(C)c(Cl)c1C1CCCN1C(=O)c1ccc[nH]1 (stereo unspecified),99.71%
15,CCN(CC)C1CCN(C(=O)c2cc(CC(C)C)nn2CC)C1 (stereo unspecified),33.04%
16,Nc1nccc(N2CCC(Cc3ccccc3Cl)(C(=O)O)CC2)n1,-23.92%
17,O=S1(=O)C[C@@H]2[C@H](C1)N(Cc1cc(Cl)cc(Cl)c1)CCN2CCO,13.48%
18,CNC(=O)[C@H]1C[C@@H]2CN(S(=O)(=O)c3cccc(F)c3)C[C@@H]2N1C.O=C(O)C(F)(F)F,-6.312%
19,O=C(C1=NN(Cc2ccccc2)c2ccccc2S1(=O)=O)N1CCCC1,25.7%

row,SMILES,Percent Effect
1,O=C(c1ccc2cccc(F)c2n1)N1CCN(CCn2cccc2)CC1,4.444%
2,CC(c1cc(F)ccc1F)N1CCN(C(=O)c2ccc(=O)[nH]c2)CC1 (stereo unspecified),-31.75%
3,CN(Cc1ccc2c(c1)OCO2)Cc1nc2c(cnn2C)c(=O)[nH]1,5.823%
4,O=c1cc(CN2CCCC2)nc2n1CCCN(S(=O)(=O)C1CC1)C2,95.22%
5,CCn1cnnc1C1CCN(C(=O)c2ccccc2F)CC1,104.8%
6,Cc1cccc(C(=O)NCc2ccc(N3CCCCC3)nc2)n1,-4.595%
7,Cc1nccn1C1CCCN(C(=O)c2ccc3c(c2)nc(C)n3C)C1 (stereo unspecified),109.3%
8,CC(C)NC(=O)N1CC[C@H]2N(C)CC[C@@]2(C(=O)Nc2cccnc2)CC1,104%
9,Cn1ccc(-c2cc(C(=O)N3CCCCC3)c3ccccn23)n1,111.2%
10,COc1cccc(C(=O)N2CCCC(c3cc(C)[nH]n3)C2)c1OC (stereo unspecified),3.009%
11,O=c1[nH]nc(C2CC2)n1-c1cccc(Cl)c1,12.75%
12,COc1ccc(F)cc1CN1CCN(Cc2nccn2C)C(C)C1 (stereo unspecified),-0.7274%
13,COCC(=O)NC(c1ccc(Cl)cc1)C(F)(F)F (stereo unspecified),5.635%
14,Cc1cc(N2CCC(NS(C)(=O)=O)CC2)nc(C(C)C)n1,66.62%
15,CN(CC(=O)NC(c1ccc(F)cc1)C(F)(F)F)S(C)(=O)=O (stereo unspecified),-15.92%
16,O=C(O)C(F)(F)F.O=C(c1nc2c(o1)CN(CC1CCC1)C2)N1CCCC1,1.201%
17,Cc1ncsc1C(=O)NCc1ccc(-c2n[nH]cc2C(=O)N(C)C)cc1,72.18%
18,O=C(O)C(F)(F)F.O=C(O)C(F)(F)F.c1cncc(-c2ncnc3c2CCN(Cc2cccs2)CC3)c1,89.28%
